Our source for the growth values is PubChem BioAssay (NCI).

Each structure is given as a SMILES string. Several values for one entry are separate records, joined by “and”; a condition that tells them apart may be missing. Equal values may be shown once. Compounds without any hit were thinned out: in the full panel of roughly 83,000, 20% have a hit.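 Compound tested at a single concentration for 48 hours in 96-well plates; a percent growth value below 10 was scored as active.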 Activity calls are given as the source filed them.

The subject of the assay is MDA-MB-468 breast. Kind of assay: NCI-60 one-dose screen, 48 h (100 = growth as untreated, 0 = no growth, -100 = all killed). The note with it: 10 µM unless noted.
On to `O=C1c2cc3c(cc2-c2c1c1ccc(Cl)cc1c(=O)n2C[C@H](O)[C@@H](O)[C@H](O)CO)OCO3`, for which the growth was -63.4% (active).
To `CC(C)(C)CC(C)(C)c1ccc(OCCOCC[N+](C)(C)CC(=O)[O-])cc1` belongs 108% (inactive); to `CCC(=O)Oc1ccc(-c2ccccc2)cc1Br`, 98.4% (inactive); to `CCOC(=O)c1sc(NC(=O)c2cc(OC)c(OC)c(OC)c2)nc1C`, 92.2% (inactive).
The result for `NS(=O)(=O)c1ccc(C(=O)N/N=C(\CS(=O)(=O)c2ccccc2)c2cc3cc(Br)ccc3o2)cc1` reads 78.9% (inactive).
The result for `Cn1cc(-c2csc(-c3cn(C)c4ccc(Br)cc34)n2)c2cnccc21` reads -68.4% (active); that for `Cc1csc(Nc2cccc(Nc3nc(C)cs3)c2)n1`, 47.6% (inactive).
As to `N#Cc1c(-c2ccc(Cl)cc2)csc1NC(=O)Nc1ccc(Cl)c(C(F)(F)F)c1`, the growth is -9.61% (active).
To `COc1cc2c(c(O)c1Cl)C(=O)c1c(O)cc(C[C@H](C)O)cc1[C@H]2[C@H]1c2cc(C[C@H](C)O)cc(O)c2C(=O)c2c1cc(OC)c(Cl)c2O` belongs -14.6% (active); to `CC(=O)Nc1ccc(S(=O)(=O)N2C(=O)CCC2C(=O)Nc2ccccc2)cc1` (stereo unspecified), 40.3% (inactive); to `Nc1nc2ncc(CNc3ccc(C(=O)N[C@@H](CCc4nn[nH]n4)C(=O)O)cc3)nc2c(=O)[nH]1`, 93.9% (inactive) and 98.6% (inactive).
To `O=C(N/N=C/c1ccc(F)cc1)c1[nH]c2ccc(I)cc2c1-c1ccccc1` belongs 17.8% (inactive); to `O=C1/C(=C/c2ccccc2[N+](=O)[O-])COc2ccc(O)cc21`, -9.15% (active).
To `CN1CCN(c2ccc(Nc3ncc(Cl)c(NC[C@@H]4CCCO4)n3)cc2)CC1` belongs 30.7% (inactive).
Turning to `COc1ccc(-c2[nH]ncc2-c2cc(OC)c(OC)c(OC)c2)cc1`, the growth was -4.91% (active).
To `Cn1nc(C(F)(F)F)c(-c2ccc(Cl)c(C(F)(F)F)c2)c1-c1ccc(OCc2ccc(Cl)cc2)cc1O` belongs -18.7% (active); to `CC1(C)CC[C@]2(C(=O)N3CCCN(CC#N)CC3)CC[C@]3(C)C(=CC[C@@H]4[C@@]5(C)CC[C@H](O)C(C)(C)[C@@H]5CC[C@]43C)[C@H]2C1`, 41.2% (inactive); to `Cc1csc(-c2nnc(Nc3ccc(Oc4ncccc4-c4ccnc(N)n4)cc3)c3ccccc23)c1`, 41.6% (inactive).
`CCN(CC)CC(=O)N(CC)c1ccc(C)c(Cl)c1`: the growth was 95.6% (inactive).
To `O=C(Nc1ccc(N2CCNCC2)cc1)c1[nH]ncc1Nc1cc(C2CC2)ncn1` belongs 49.2% (inactive); to `O=S(=O)(NCCNc1cc(-c2cn(-c3ccccc3)nc2-c2cccc(O)c2)ccn1)c1ccc(Br)cc1`, -28.5% (active); to `Cc1nn(-c2ccccc2)c2c1oc(=O)c1cc(Cl)ccc12`, 98.7% (inactive).
To `CCN1C(=O)N(CC)C2C1NN=c1s/c(=C3\C(=O)N(CC(C)C)c4ccccc43)c(=O)n12` (stereo unspecified) belongs 6% (active); to `NCCNc1ccc([N+](=O)[O-])cc1`, 110% (inactive); to `C/C=C(/C)n1cnc2c(Nc3ccccn3)nc(Cl)nc21`, 93% (inactive).
To `C=CC(=O)Nc1ccc2ncnc(Nc3cccc(NS(=O)(=O)CCC)c3Cl)c2c1` belongs -31.9% (active).
`CCOC(=O)c1c(C)oc(C)c(C(=O)OCC)c1=O`: the growth is 103% (inactive).
To `CC(C)c1nc(N(C)S(C)(=O)=O)nc(-c2ccc(F)cc2)c1/C=C/C(=O)C[C@@H](O)CC(=O)O` belongs 113% (inactive); to `O=C(CCc1nnc(CN(c2ccccc2)c2ccccc2)o1)c1nc2ccccc2[nH]1`, 89.1% (inactive); to `Cc1c(CC(=S)N2CCOCC2)nnn1-c1cccc(C(F)(F)F)c1`, 117% (inactive).
The result for `Nc1n[nH]c2cccc(C#Cc3cccc(NC(=O)c4ccc(N5CCOCC5)c(C(F)(F)F)c4)c3)c12` reads 21.8% (inactive); that for `COc1cc(/C=C/C(=O)c2ccc(Cl)cc2)ccc1Oc1nc(NCCO)nc(N2CCOCC2)n1`, 91.5% (inactive); that for `COc1ccc(NC(=O)/C=C/c2ccc(NC(=O)N3CCCC3)cc2)cn1`, 116% (inactive).
The result for `O=C1/C=C/[C@@H](O)[C@@H]2C[C@@H](O)C[C@H]2/C=C/CCC[C@H]([C@@H](O)CO)O1` reads -5.34% (active); that for `O=C(Nc1ccc(Cl)cc1Cl)Nc1ccc(-c2cccnc2)cc1N1CCC(CO)CC1`, 23% (inactive).
As for `CCOc1cc(CCNS(=O)(=O)c2ccc(C)cc2)c(C(C)=O)cc1OCC`, the growth is 67.1% [100 µM] (inactive).
